Assay [1] addresses Cytochrome P450 3A4 (Homo sapiens) (UniProt P08684). Put plainly: qHTS Assay for Inhibitors and Substrates of Cytochrome P450 3A4 (AID 884). Note: % is set by controls: 0 for no effect and ±100 for the full control effect; nearly all actives have a fitted effect of over 50% in size. Conditions: recombinant CYP3A4, Luciferin-PPXE luminescence; series mostly up to 57.1 µM. In short, it runs like this:
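20 nM human CYP3A4 with 25 uM Luciferin-PPXE (at KM) in 200 mM KPO4, preincubated 10 min with compound; NADPH regeneration started a 60 min RT reaction. Luciferin detected by luminescence, normalized to 57 uM ketoconazole as full inhibition.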
For orientation: In qHTS, concentration-response curves come from the screen itself.

Assay [2] in a line: Confirmation and Secondary Assay for Modulators of Hemoglobin Beta Chain Splicing at IVS2 654 locus (AID 910).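 Note: HeLa cells stably carrying EGFP split by mutant beta-globin IVS2-654 intron; % of control where 0% means no effect.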 Conditions: HeLa EGFP-654 splicing reporter, GFP fluorescence, 48 h; series mostly up to 46.1 µM. In short, it runs like this: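 HeLa cells stably expressing EGFP interrupted by β-globin IVS2-654 intron, seeded overnight in Opti-MEM/2% FCS, then treated 2 days at 37 °C. Restored splicing read as total peak GFP intensity per well by laser scanning cytometry (488 nm excitation, 500–520 nm emission); 500 nM antisense PNA as control.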

A short description of assay [3]: Confirmation and Secondary Assay for Modulators of Hemoglobin Beta Chain Splicing at IVS2 705 locus (AID 930).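 Note: HeLa cells stably expressing the EGFP-705 splicing reporter; GFP fluorescence per well restored by corrected splicing of the IVS2-705 intron in EGFP; % of control where 0% means no effect.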 Conditions: HeLa EGFP-705 splicing reporter, GFP fluorescence, 48 h; series mostly up to 46.1 µM. In short, it runs like this: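 Stable HeLa line with EGFP disrupted by mutant beta-globin intron 2 (705). Overnight attachment, then 2 days of compound at 37C, 5% CO2. Signal: peak GFP intensity summed over objects 5-250 µm.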

For assay [4], the target named is Cytochrome P450 2D6 (Homo sapiens) (UniProt P10635). In words: qHTS Assay for Inhibitors and Substrates of Cytochrome P450 2D6 (AID 891). Note: nearly all actives have a fitted effect of over 60% in size. Note: potency is the fitted concentration of half-maximal effect. To be noted: recombinant CYP2D6, luciferin-ME EGE luminescence; series mostly up to 57.1 µM. In outline: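 Human CYP2D6 (5 nM) with 30 uM Luciferin-ME EGE (at Km) in 100 mM KPO4, compound preincubated 10 min, then NADPH regeneration system for 60 min at room temperature. Luciferin read by luminescence; normalized to 1.43 uM quinidine.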

Assay [5] deals with Cytochrome P450 3A4 (Homo sapiens) (UniProt P08684). Put plainly: qHTS Assay for Activators of Cytochrome P450 3A4 (AID 885). Note: nearly all actives have a fitted effect of over 65% in size. Conditions: recombinant CYP3A4, Luciferin-PPXE luminescence, 60 min; series mostly up to 57.1 µM. In short, it runs like this:
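Quantitative HTS format: compounds preincubated with 20nM human CYP3A4 and Luciferin-PPXE substrate at KM, reaction started by NADPH regeneration, stopped after 60 min, luciferase luminescence read 20 min later.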

The target of assay [6] is Guanine nucleotide-binding protein G(i) subunit alpha-1 (Homo sapiens) (UniProt P63096). Put plainly: qHTS Assay for Inhibitors of RGS12 GoLoco Motif Activity (Green Fluorophore) (AID 879).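 Note: 0% = labeled peptide with Gαi1 and full inhibition = labeled peptide alone without protein; negative values mean loss of peptide binding seen as reduced polarization.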 To be noted: Galphai1/FITC-RGS12 GoLoco peptide, fluorescence polarization; series mostly up to 57.1 µM. In short, it runs like this: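 Fluorescence polarization assay: 50 nM Gαi1 with 10 nM FITC-labeled RGS12 GoLoco peptide in 10 mM Tris pH 7.5, 150 mM NaCl, 0.1 mM GDP, 0.05% NP40, 10 min at room temperature with compound.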

The nature of assay [7]: qHTS Assay for Identification of Small Molecule Agonists for Thrombopoietin (TPO) Signaling Pathway (AID 917). Note: % is set by controls: 0 for no effect and ±100 for the full control effect. Conditions: TPO signaling pathway reporter cells, agonist qHTS, stimulated with TPO at its EC50; series mostly up to 38.5 µM. In short, it runs like this: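 Reporter: GpIIb promoter–luciferase in murine Ba/F3 expressing human TPO receptor. Pre-starved of IL-3 overnight; compounds with 26 pM TPO, 24 hrs, 37 C/5% CO2; luminescence read.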

For assay [8], the target named is Pyruvate kinase (Leishmania mexicana) (UniProt Q27686). In words: qHTS Validation Assay for Inhibitors of Leishmania Mexicana Pyruvate Kinase (AID 945).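 Note: 0% = DMSO only neutral control wells.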 Conditions: purified L. mexicana pyruvate kinase, enzyme activity, E451W mutant enzyme; series mostly up to 57.5 µM. In outline: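 Mutant LmPYK (E451W), 0.2 nM, plus 0.5 mM PEP and 0.1 mM ADP in 50 mM imidazole pH 7.2 containing 0.01% Tween 20 and 0.05% BSA. Incubated 1 h at room temperature; luminescence via PKLight, normalized to DMSO.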

The target in assay [9] is Muscarinic acetylcholine receptor M1 (Rattus norvegicus) (UniProt P08482). In words: qHTS Assay for Antagonists of Acetylcholine Muscarinic M1 Receptor: Measurement of IP-One Response (AID 944). Note: nearly all actives have a fitted effect of over 75% in size. To be noted: CHO-M1 cells, IP-One HTRF, antagonist mode; series mostly up to 46.1 µM. In outline:
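Steps: plate transfected CHO-M1 cells overnight; add test compound, 10 min; add carbachol (200 nM, EC80) in stimulation buffer with LiCl; incubate 30 min; add labelled IP1 tracer and anti-IP1 antibody in lysis buffer; read HTRF after 10 min.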

Assay [10] has the same target. Put plainly: qHTS Assay for Antagonists of Acetylcholine Muscarinic M1 Receptor: Kinetic Measurement of Intracellular Calcium Response (AID 943).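 Note: Fluo-4 calcium signal as peak divided by basal fluorescence over 4 min; nearly all actives have a fitted effect of over 75% in size.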 To be noted: M1-expressing cells, kinetic intracellular calcium fluorescence; series mostly up to 35.3 µM. In short, it runs like this: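 Intracellular calcium flux, recorded with Fluo-4 in a kinetic plate reader, served as signal; the response to carbachol at EC80 (100 nM final) was taken as maximal over minimal fluorescence after a 10 min compound pre-incubation in rat M1-CHO cells.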

Assay [11] in a line: qHTS Assay for Identification of Small Molecule Antagonists for Thrombopoietin (TPO) Signaling Pathway (AID 918). Note: potency is the fitted concentration of half-maximal effect; nearly all actives have a fitted effect of over 60% in size. To be noted: TPO-dependent cell signaling reporter, antagonist mode. In short, it runs like this: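 First, Ba/F3 reporter cells expressing human TPO receptor were held overnight without IL-3. Next, compound and 26 pM TPO were added. After 24 hrs incubation at 37 C, luciferase luminescence under the Glycoprotein IIb promoter was recorded.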

In assay [12] the target is Cytochrome P450 2C9 (Homo sapiens) (UniProt P11712). In words: qHTS Assay for Inhibitors and Substrates of Cytochrome P450 2C9 (AID 883). Note: % is set by controls: 0 for no effect and ±100 for the full control effect; nearly all actives have a fitted effect of over 60% in size. To be noted: recombinant CYP2C9, luciferin-H luminescence, 60 min; series mostly up to 57.1 µM. In short, it runs like this:
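10nM CYP2C9 + 100uM Luciferin-H (=KM), 25mM KPO4; cpd 10 min 37C; NADPH regen, 60 min 37C; stop/detect with P450 Glo-Buffer 20 min; luminescence. Norm. to 57uM sulphaphenazole as full inhibition.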

Assay [13] can be described thus: qHTS Assay for Identification of Small Molecule Agonists for Hypoxia Response Element Signaling Pathway (AID 914; active = well fitted activation curve with a large enough effect in the signal ratio, with a control signal flat, not every such curve was filed as active; the % refers to the signal ratio; note: % of control where 0% means no effect). To be noted: ME-180 (cervical carcinoma) HRE-bla reporter, beta-lactamase ratio, CoCl2, 17 h; activation: stronger effect = higher value. In outline:
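Reporter activity (beta-lactamase, CCF4 460nm/530nm ratio) in HRE-bla ME-180 cells is recorded after 17 h compound exposure with EC50 CoCl2 at 37 degrees Celsius. AC50 values come from titration data.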

Assay [14] is described as follows: qHTS Assay for Identification of Small Molecule Antagonists for NFkB Signaling Pathway (AID 895; active = well fitted inhibition curve with a large enough effect in the signal ratio, with a control signal flat, not every such curve was filed as active; the % refers to the signal ratio; note: % is set by controls: 0 for no effect and ±100 for the full control effect). To be noted: NFkB beta-lactamase reporter cells, FRET ratio 460/530, stimulated with 10 pM TNF alpha; series mostly up to 38.3 µM. In outline:
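ME-180 NFkB-bla cells (beta-lactamase under NFkB response element), plated overnight, treated with compound then 10 pM TNF alpha (about EC50) for 5 hrs at 37 C. LiveBLAzer FRET read at 460/530 nm emission, 405 nm excitation.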

Where “and” joins values, the source holds several entries; their conditions need not be identical. Equal values may be shown once. Unmarked numbers belong to inactive results. Inconclusive results are not listed. Calls of active or inactive are those of the source. Unless noted, calls come from the whole dose curve; as a rule, active = well fitted curve in the direction sought with a large enough effect; inconclusive = small, poorly fitted or top-dose-only effect, or another doubt; inactive = no such curve, though single readings can be large; an effect the other way counts as inactive or inconclusive.

This passage reports Potency, outcome and activation results from PubChem BioAssay (NCATS).

Chain of Guanine nucleotide-binding protein G(i) subunit alpha-1 (Homo sapiens) (P63096 whole entry, looked up): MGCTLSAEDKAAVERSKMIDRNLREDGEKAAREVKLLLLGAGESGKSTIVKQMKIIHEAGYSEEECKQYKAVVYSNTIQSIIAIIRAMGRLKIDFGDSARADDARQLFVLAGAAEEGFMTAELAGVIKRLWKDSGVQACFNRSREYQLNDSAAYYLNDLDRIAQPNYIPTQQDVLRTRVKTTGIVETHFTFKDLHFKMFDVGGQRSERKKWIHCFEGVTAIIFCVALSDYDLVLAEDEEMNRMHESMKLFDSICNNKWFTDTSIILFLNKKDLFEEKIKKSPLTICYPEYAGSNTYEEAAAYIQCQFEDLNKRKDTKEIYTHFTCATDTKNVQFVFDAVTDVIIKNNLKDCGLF
Chain of Cytochrome P450 3A4 (Homo sapiens) (P08684 whole entry, looked up): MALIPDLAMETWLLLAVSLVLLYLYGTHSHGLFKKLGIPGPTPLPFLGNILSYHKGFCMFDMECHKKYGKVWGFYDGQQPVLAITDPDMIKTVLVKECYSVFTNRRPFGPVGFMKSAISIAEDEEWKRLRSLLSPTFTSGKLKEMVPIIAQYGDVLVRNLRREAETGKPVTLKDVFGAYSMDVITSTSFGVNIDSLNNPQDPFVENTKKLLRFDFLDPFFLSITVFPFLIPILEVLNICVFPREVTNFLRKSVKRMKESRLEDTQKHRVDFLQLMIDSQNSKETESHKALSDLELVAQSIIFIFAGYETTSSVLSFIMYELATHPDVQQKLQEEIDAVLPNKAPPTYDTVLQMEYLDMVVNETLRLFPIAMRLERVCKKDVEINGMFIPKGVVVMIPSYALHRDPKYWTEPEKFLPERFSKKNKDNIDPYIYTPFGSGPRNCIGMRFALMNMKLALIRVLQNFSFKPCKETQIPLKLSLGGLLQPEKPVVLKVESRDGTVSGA
Chain of Pyruvate kinase (Leishmania mexicana) (Q27686 2-499 E452W): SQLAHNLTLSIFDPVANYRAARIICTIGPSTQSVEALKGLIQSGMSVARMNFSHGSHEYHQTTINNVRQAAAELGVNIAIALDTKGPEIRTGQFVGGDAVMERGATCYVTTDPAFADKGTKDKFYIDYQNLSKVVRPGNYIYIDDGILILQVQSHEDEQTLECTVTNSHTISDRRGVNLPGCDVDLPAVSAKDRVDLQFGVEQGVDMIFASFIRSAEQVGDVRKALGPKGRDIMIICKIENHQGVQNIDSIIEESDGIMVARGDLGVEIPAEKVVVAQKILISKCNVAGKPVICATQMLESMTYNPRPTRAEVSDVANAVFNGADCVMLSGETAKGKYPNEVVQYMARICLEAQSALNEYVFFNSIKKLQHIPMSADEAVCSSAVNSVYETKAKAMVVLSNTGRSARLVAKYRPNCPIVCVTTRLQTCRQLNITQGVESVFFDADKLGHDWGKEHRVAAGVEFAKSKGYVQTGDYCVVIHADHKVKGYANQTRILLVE
Chain of Muscarinic acetylcholine receptor M1 (Rattus norvegicus) (P08482 whole entry, looked up): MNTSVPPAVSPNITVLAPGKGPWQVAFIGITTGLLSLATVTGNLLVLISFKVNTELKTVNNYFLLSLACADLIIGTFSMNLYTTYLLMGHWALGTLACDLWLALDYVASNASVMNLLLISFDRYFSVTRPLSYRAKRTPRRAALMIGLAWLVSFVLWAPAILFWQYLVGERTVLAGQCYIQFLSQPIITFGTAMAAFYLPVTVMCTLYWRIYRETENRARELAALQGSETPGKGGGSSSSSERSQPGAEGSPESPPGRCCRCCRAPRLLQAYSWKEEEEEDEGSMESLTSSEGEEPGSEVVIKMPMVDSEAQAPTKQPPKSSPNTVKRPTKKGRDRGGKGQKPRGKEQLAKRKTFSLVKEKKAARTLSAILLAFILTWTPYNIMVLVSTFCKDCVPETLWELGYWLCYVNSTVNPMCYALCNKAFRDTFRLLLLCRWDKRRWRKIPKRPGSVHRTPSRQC
Chain of Cytochrome P450 2D6 (Homo sapiens) (P10635 whole entry, looked up): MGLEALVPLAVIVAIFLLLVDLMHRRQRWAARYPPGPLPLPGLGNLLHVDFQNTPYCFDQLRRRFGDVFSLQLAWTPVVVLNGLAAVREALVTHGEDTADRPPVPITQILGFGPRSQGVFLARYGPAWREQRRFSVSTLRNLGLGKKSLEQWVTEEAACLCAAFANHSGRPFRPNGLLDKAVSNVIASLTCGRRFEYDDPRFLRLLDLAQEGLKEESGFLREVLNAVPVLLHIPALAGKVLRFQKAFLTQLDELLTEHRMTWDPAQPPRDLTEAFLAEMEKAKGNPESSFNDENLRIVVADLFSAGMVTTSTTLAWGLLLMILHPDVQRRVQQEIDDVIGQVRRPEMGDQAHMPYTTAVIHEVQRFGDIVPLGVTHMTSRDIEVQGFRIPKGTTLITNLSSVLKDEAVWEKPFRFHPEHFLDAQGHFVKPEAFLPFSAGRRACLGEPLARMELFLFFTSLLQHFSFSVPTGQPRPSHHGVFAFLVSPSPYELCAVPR
Chain of Cytochrome P450 2C9 (Homo sapiens) (P11712 whole entry, looked up): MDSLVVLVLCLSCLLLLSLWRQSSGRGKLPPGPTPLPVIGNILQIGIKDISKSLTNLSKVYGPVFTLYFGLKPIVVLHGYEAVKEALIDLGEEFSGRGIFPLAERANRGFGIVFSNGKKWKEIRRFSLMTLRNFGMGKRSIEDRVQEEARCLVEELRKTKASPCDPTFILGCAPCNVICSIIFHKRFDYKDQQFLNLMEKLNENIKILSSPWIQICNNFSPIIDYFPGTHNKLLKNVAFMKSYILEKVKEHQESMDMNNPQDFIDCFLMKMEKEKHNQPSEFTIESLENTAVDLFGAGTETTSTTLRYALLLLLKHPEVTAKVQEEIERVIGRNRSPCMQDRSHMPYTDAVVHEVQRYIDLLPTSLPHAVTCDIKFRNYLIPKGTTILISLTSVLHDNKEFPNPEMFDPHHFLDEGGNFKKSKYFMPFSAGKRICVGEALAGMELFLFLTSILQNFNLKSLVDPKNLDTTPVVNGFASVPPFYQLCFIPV

For the compound `CCN(CC)CCCC(C)Nc1nc(C)cc(Nc2ccc3nc(C)cc(N)c3c2)n1` (centres undefined), the Potency result in assay [1] was “inactive”.
On to `CC(C[N+](C)(C)C)OC(N)=O` (centres undefined), for which the Potency entry in [1], in [2] and in assay [3] was “inactive” throughout.
Regarding `CCCc1nc2c(C)cc(-c3nc4ccccc4n3C)cc2n1Cc1ccc(-c2ccccc2C(=O)O)cc1`, the Potency entry in assay [2] and in assay [3] was “inactive” in each case.
In the case of `CCCc1nn(C)c2c(=O)[nH]c(-c3cc(S(=O)(=O)N4CCN(C)CC4)ccc3OCC)nc12`, the Potency entry in assay [2] and in [3] was “inactive” each time.
On to `CCN(c1ccccc1)c1cc(NC)[n+](C)c(C)n1`, for which the Potency in assay [4] is 3.98 µM (active).
Regarding `NC(=O)c1ccc(-c2nc(-c3ccc4c(c3)OCO4)c(-c3ccccn3)[nH]2)cc1`, in [5], the result was inactive.
As for `Cc1[nH]c(=O)c(C#N)cc1-c1ccncc1`, the compound was classed as inactive in assay [6], in assay [7] and in [8].
As to `Cc1cc2c(C(C)C)c(O)c(O)c(C=O)c2c(O)c1-c1c(C)cc2c(C(C)C)c(O)c(O)c(C=O)c2c1O`, the Potency result in assay [2] and in [3] was “inactive” in each case.
Turning to `Cc1[nH]c(=O)c(C#N)cc1-c1ccc2nccn2c1`, the compound was classed as inactive in assay [6], in assay [7] and in assay [8]. Besides, the Potency result in [9] is “inactive”.
With `NCCc1ccc(O)c(O)c1`, the compound was classed as inactive in [6] and in [8]. The Potency entry in assay [2], in assay [3], in [10] and in [9] was “inactive” throughout.
For `Cc1cn[nH]c1`, the outcome in [6], in assay [7] and in assay [8] was inactive.
As to `CNC[C@H](O)c1cccc(O)c1`, the compound was called inactive in assay [6], in assay [7] and in assay [8]. Also, the Potency entry in assay [10] and in [9] was “inactive” each time.
As to `Cc1ccccc1C(OCCN(C)C)c1ccccc1` (centres undefined), the Potency entry in assay [2] and in assay [3] was “inactive” each time.
Take `CCc1ccc(CCOc2ccc(CC3SC(=O)NC3=O)cc2)nc1` (centres undefined): the result in assay [5] was inactive. Besides, the Potency result in assay [2] and in assay [3] was “inactive” each time.
As for `O=NN(CCCl)C(=O)NCCCl`, the compound was classed as inactive in assay [6], in assay [7] and in assay [8]. For the same compound, the Potency result in assay [2] and in assay [3] was “inactive” throughout.
Regarding `CC(C)(C)NCC(O)c1ccc(O)c(CO)c1` (centres undefined), the Potency entry in assay [2] and in assay [3] was “inactive” each time.
Consider `CN1CCN(CCCN2c3ccccc3Sc3ccc(C(F)(F)F)cc32)CC1`, for which the call in assay [6] and in assay [8] was inactive. Also, the Potency entry in assay [2] and in assay [3] was “inactive” in each case. In addition, in assay [11], the Potency is 15.8 µM (active).
As to `O=C(O)COCCN1CCN(C(c2ccccc2)c2ccc(Cl)cc2)CC1` (centres undefined), the Potency result in assay [2] and in assay [3] was “inactive” in each case.
Regarding `COc1ccc2nc(S(=O)Cc3ncc(C)c(OC)c3C)[nH]c2c1` (centres undefined), the Potency entry in assay [12] and in [4] was “inactive” in each case. Moreover, the outcome in assay [5] was inactive. In assay [13], the activation is -6.85% and -23.9%.
On to `CCN(CC)CCCC(C)Nc1ccnc2cc(Cl)ccc12` (centres undefined), for which the Potency entry in [2] and in [3] was “inactive” each time.
As for `N#Cc1ccc(C(c2ccc(C#N)cc2)n2cncn2)cc1`, the activation in assay [13] was -2.88%.
For `NC[C@H](O)c1ccc(O)c(O)c1`, the compound was classed as inactive in [6] and in [8].
Take `Cc1cnc(NC(=O)C2=C(O)c3ccccc3S(=O)(=O)N2C)s1`: the compound was classed as inactive in assay [6] and in [8]. In addition, the Potency entry in [14], in assay [2] and in assay [3] was “inactive” throughout.
In the case of `CCn1cc(C(=O)O)c(=O)c2cc(F)c(N3CCNC(C)C3)c(F)c21` (centres undefined), the Potency result in assay [1], in assay [2] and in assay [3] was “inactive” in each case.
